Test results reported in PubChem BioAssay (NCATS).
Results filed as inconclusive are left out. Active and inactive are the calls of the source. Calls come from the whole dose curve; as a rule, active = well fitted curve in the direction sought with a large enough effect; inconclusive = small, poorly fitted or top-dose-only effect, or another doubt; inactive = no such curve, though single readings can be large; an effect the other way counts as inactive or inconclusive.

Key:
[1] = biological target: Phospholipid hydroperoxide glutathione peroxidase GPX4 (Homo sapiens) (UniProt P36969); experiment: Primary qHTS Assay for Inhibitors of Recombinant Selenoprotein Glutathione Peroxidase 4 (GPX4) (AID 1845192); note: nearly all actives have a fitted effect of over 65% in size; for activity change, negative = inhibition: series mostly up to about 50 µM; % is set by controls: 0 for no effect and ±100 for the full control effect
Sequence of Phospholipid hydroperoxide glutathione peroxidase GPX4 (Homo sapiens) (P36969 whole entry, looked up): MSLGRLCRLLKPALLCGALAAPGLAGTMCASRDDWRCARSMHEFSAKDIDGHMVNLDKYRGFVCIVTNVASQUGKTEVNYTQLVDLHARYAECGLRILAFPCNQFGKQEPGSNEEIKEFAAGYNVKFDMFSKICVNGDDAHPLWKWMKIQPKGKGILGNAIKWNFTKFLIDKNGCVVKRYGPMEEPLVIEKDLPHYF
Procedure, shortened: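 GR-coupled readout: 100 nM GR, 1 mM GSH, 0.5 mM NADPH; NADPH fluorescence (ex 340/em 450 nm) read at t=0 and after 15 min RT. GPX4 200 nM, preincubated 30 min with compound; substrate 0.5 mM CHP.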

[2] = biological target: Luciferin 4-monooxygenase (Photinus pyralis) (UniProt P08659); experiment: Primary firefly luciferase (FLuc) qHTS assay for identification of artifact compounds. (AID 1845220);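 note: series mostly up to about 54 µM; plate controls were DMSO vehicle for no effect and no enzyme for full effect; nearly all actives have a fitted effect of over 60% in size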
Procedure, shortened: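 qHTS, 15 min compound preincubation with substrate (10 uM luciferin, 10 uM ATP) at RT, then 10 nM FLuc; 5 min; luminescence; % inhibition vs no-enzyme/DMSO controls, 4-parameter Hill fit.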

[3] = Primary fluorescence-based thiol-reactive (MSTI) qHTS assay for identification of artifact compounds. (AID 1845221); note: nearly all actives have a fitted effect of over 65% in size; note: potency is the fitted concentration of half-maximal effect;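 for activity change, negative = thiol reactive: series mostly up to about 54 µM; thiol-reactive compounds lower the probe fluorescence signal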
Procedure, shortened: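 A multi-concentration qHTS design tested compounds against 4 uM MSTI, pH 7.4 phosphate-buffered saline. Plates were protected from light for 1 h at room temperature before imaging fluorescence.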

[4] = tested on: Nanoluciferase (engineered Oplophorus gracilirostris luciferase); experiment: Primary Nanoluciferase (NLuc) qHTS assay for identification of artifact compounds. (AID 1845222);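 note: series mostly up to about 54 µM; 0% = DMSO and -100% = no enzyme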
Procedure, shortened: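 Luminescence read-out of secreted NLuc in S16 cell conditioned medium (1:55); compounds tested with 15 min RT preincubation, then Nano-Glo substrate 1:100, 5 min. % inhibition vs no-enzyme and DMSO controls, 4-parameter Hill fit.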

[5] = Primary redox qHTS assay for identification of artifact compounds. (AID 1845223);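 note: 0% = DMSO and 100% = reference compound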
Procedure, shortened: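 Amplex Red (25 uM) and HRP (250 mU/mL) in HBSS, with compounds for 15 min, then 250 uM DTT for 30 min, room temperature, dark. Fluorescence 525/598 nm read; normalized to DMSO and 10 uM DA3003; Hill fit.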

Cc1cc(C(=O)N2CCCCc3ccccc32)ccc1CNC(=O)N1CCC[C@H]1C(=O)N(C)C
inactive: Potency [1] | Potency [2] | Potency [3] | Potency [4] | Potency [5]

CCC(C)C(=O)OC1CC(C)C=C2C=CC(C)C(CCC(O)CC(O)CC(=O)O)C21 (stereo not given)
inactive: Potency [1] | Potency [2] | Potency [3] | Potency [4] | Potency [5]

O=C(Nc1ccc(S(=O)(=O)C(F)(F)F)cc1)C1=CCN(c2ncccc2C(F)(F)F)CC1
inactive: Potency [1] | Potency [2] | Potency [3] | Potency [4] | Potency [5]

C=C(C(=O)O)C1CC(O)C2(C)CCCC(=C)C2C1 (stereo not given)
inactive: Potency [1] | Potency [2] | Potency [3] | Potency [4] | Potency [5]

CC(C)NCC(C(=O)N1CCN(c2ncnc3c2C(C)CC3O)CC1)c1ccc(Cl)cc1 (stereo not given)
inactive: Potency [1] | Potency [2] | Potency [3] | Potency [4] | Potency [5]

COCC1OC(OC(C)(C)C2CCC3(C)C=C(C4CCC5C4(C)CC(O)C4OC(C(C)(C)OC6OC(CO)C(O)C(O)C6NC(C)=O)CCC45C)CCC3O2)C(NC(C)=O)C(O)C1O (stereo not given)
inactive: Potency [1] | activity change, negative = inhibition [2] 0.545% [at 11.6 µM] | activity change, negative = thiol reactive [3] 5.19% [at 11.5 µM] | activity, negative = inhibition [4] -0.592% [at 11.6 µM] | redox activity (% of DA3003) [5] 3.42% [at 11.5 µM]

C=C(C)C(=O)O[C@H]1C[C@@](C)(O)C(=O)CC(O)/C(C)=C\[C@H]2OC(=O)C(=C)[C@H]12 (stereo not given in full)
inactive: Potency [1] | Potency [2] | Potency [4] | Potency [5]
active: Potency [3] 2930 nM

COc1ccc2[nH]c3c(-c4cccc5ccccc45)nccc3c2c1
inactive: Potency [1] | Potency [2] | Potency [3] | Potency [4] | Potency [5]
